{
  "source": "PubChem BioAssay (Tox21)",
  "note": "Results filed as inconclusive are left out. Active and inactive are the calls of the source. Calls follow the shape of the dose curve; as a rule, active = well fitted inhibition curve with a large enough effect in the repeat runs; inconclusive = weak or mixed curves, or effect the other way; inactive = no such curve, though single readings can be large or run the other way. % is scaled to controls: 0 for no effect and ±100 for the full control effect.",
  "data": [
    {"experiment": "qHTS assay to identify small molecule antagonists of the retinoic acid receptor (RAR) signaling pathway (AID 1159552; also: nearly all actives have a fitted effect of over 50% in size)", "settings": "C3RL4 RARE luciferase reporter, retinol-stimulated, 6 h; series mostly up to 92.4 µM; activity, negative = inhibition: at the top concentration", "excerpt": "National Center for Advancing Translational Sciences [NCATS]\nNIH Chemical Genomics Center [NCGC]\nU.S. Environmental Protection Agency [EPA]\nNational Institutes of Environmental Health Sciences [NIEHS]\nNational Toxicology Program [NTP]\nU.S. Food and Drug Administration [FDA]\nAll-trans Retinoic acid (atRA) is the potent natural metabolite of retinol and plays an important role in normal embryonic development and maintenance of cellular phenotype in adult animals. atRA is the activating ligand for the retinoic acid receptors (RARs) which form heterodimers with retinoid X receptors (RXRs) on the retinoic acid response element (RARE). Through activation of the RAR/RXRs nuclear receptors, atRA regulates the transcription of a large number of protein-coding genes and regulatory RNAs. Intracellular levels of atRA are controlled by the retinol signaling pathway (RSP) that regulates the biosynthesis and catabolism of atRA to maintain physiological levels. Chemicals that interfere with the RSP can cause abnormal intracellular levels of atRA and therefore are potential developmental toxicants. To assess compounds for the potential adverse effect on embryonic development through interfering with retinol signaling, a cell-based RARE luciferase reporter gene assay was used. C3RL4 cell line (OARSA/CFSAN/FDA, Laurel, MD) was used to screen Tox21 10K compound library for identifying inhibitors of the RSP.\nTox21 Assay Protocol Summary:\nC3RL4 cells were seeded at 1,000/well in 4 uL of assay medium into white solid 1,536-well tissue culture plates (Greiner Bio-One North America Inc. Monroe, NC) using a Multidrop Combi (Thermo Scientific, Waltham, MA) dispenser. After incubation at 37 C and 5% CO2 for an overnight, 23 nL of compounds dissolved in DMSO, positive control or DMSO only were transferred by a Pintool station (Kalypsys, San Diego, CA). One ul of 1 uM (final concentration) of Retinol was added right after the compound addition by using a Flying Reagent Dispenser (FRD) (Aurora Discovery, San Diego, CA). After 6 hr incubation at 37 C and 5% CO2, 5 uL of Amplite Luciferase reagent (AAT Bioquest Inc. Sunnyvale, CA) was added to each assay plate using an FRD. Luminescence was quantified on a ViewLux plate reader (PerkinElmer, Waltham, MA) after 30 min incubation at room temperature.", "values": [
      {"smiles": "CCCCCCCCC(=O)OCC(C)OC(=O)CCCCCCCC", "note": "(stereo not given)", "activity, negative = inhibition": "8.3% (inactive)"},
      {"smiles": "Cc1cc(C)c(C)c(O)c1", "activity, negative = inhibition": "13.1% (inactive)"},
      {"smiles": "CC(C)=CCCC(C)C=O", "note": "(stereo not given)", "activity, negative = inhibition": "10.2% (inactive)"},
      {"smiles": "OCCc1ccncc1", "activity, negative = inhibition": "19.8% (inactive)"},
      {"smiles": "Cc1cccc(C)c1NC(=O)CN1CCCC1", "activity, negative = inhibition": "-17.1% [at 42.5 µM] (inactive)"},
      {"smiles": "O=C(O)CNc1ccccc1", "activity, negative = inhibition": "49.1% (inactive)"},
      {"smiles": "CCn1nc(Cc2ccccc2)cc1C1CCN(C[C@H]2C[C@H](N(C)[C@@H](C(=O)O)C(C)C)C[C@@H]2c2cccc(F)c2)CC1", "activity, negative = inhibition": "-13.1% (inactive)"},
      {"smiles": "CCc1ccc(C(=O)C(C)CN2CCCCC2)cc1", "note": "(stereo not given)", "activity, negative = inhibition": "9.02% [at 42.5 µM] (inactive)"},
      {"smiles": "CCOCCn1c(N2CCCN(C)CC2)nc2ccccc21", "activity, negative = inhibition": "3.33% [at 42.5 µM] (inactive)"},
      {"smiles": "CCCCCCCCCCCCCCCCN", "activity, negative = inhibition": "0.51% [at 42.5 µM] (inactive)"},
      {"smiles": "CC(=O)CC/C=C(\\C)CC/C=C(\\C)CC/C=C(\\C)CCC=C(C)C", "activity, negative = inhibition": "-11.8% [at 42.5 µM] (inactive)"},
      {"smiles": "O=C(Nc1ccc2c(c1)Cc1ccccc1-2)C(F)(F)F", "activity, negative = inhibition": "91.9% (inactive)"},
      {"smiles": "CC(COc1ccccc1)NC(C)C(O)c1ccc(O)cc1", "note": "(stereo not given)", "activity, negative = inhibition": "-3.43% [at 42.5 µM] (inactive)"},
      {"smiles": "CC(C)(Cc1c[nH]c2ccccc12)NCC(O)COc1ccccc1C#N", "note": "(stereo not given)", "activity, negative = inhibition": "-19.8% [at 42.5 µM] (inactive)"},
      {"smiles": "O=[N+]([O-])c1cccc(I)c1", "activity, negative = inhibition": "-11% (inactive)"},
      {"smiles": "Cc1c(Nc2ncccc2C(=O)O)cccc1C(F)(F)F", "activity, negative = inhibition": "67.1% [at 42.5 µM] (inactive)"},
      {"smiles": "OCCOc1cccc(OCCO)c1", "activity, negative = inhibition": "16.5% (inactive)"},
      {"smiles": "CCCN(C1CCN(C(=O)C2CCNCC2)CC1)[C@@H]1CCc2ccc(OC)cc2C1", "activity, negative = inhibition": "-0.952% (inactive)"},
      {"smiles": "CC(C)(C)N", "activity, negative = inhibition": "7.35% (inactive)"},
      {"smiles": "O=C(O)c1ccncc1", "activity, negative = inhibition": "149% (inactive)"},
      {"smiles": "O=Cc1ccc([N+](=O)[O-])cc1", "activity, negative = inhibition": "89% (inactive)"},
      {"smiles": "OCC(O)c1ccccc1", "note": "(stereo not given)", "activity, negative = inhibition": "3.73% (inactive)"},
      {"smiles": "CCC(C)CCCC(C)(C)O", "note": "(stereo not given)", "activity, negative = inhibition": "8.71% (inactive)"},
      {"smiles": "CCC(C(=O)O)c1ccc(N2Cc3ccccc3C2=O)cc1", "note": "(stereo not given)", "activity, negative = inhibition": "143% [at 42.5 µM] (inactive)"},
      {"smiles": "CC1=C(C)C(=O)C(C(CCCCCC(=O)O)c2ccccc2)=C(C)C1=O", "note": "(stereo not given)", "activity, negative = inhibition": "-0.0154% [at 42.5 µM] (inactive)"},
      {"smiles": "O=[N+]([O-])c1ccc(Cl)cc1Cl", "activity, negative = inhibition": "-2.21% (inactive)"},
      {"smiles": "CC(C)C/C=C(\\C=O)c1ccccc1", "activity, negative = inhibition": "-11.6% (inactive)"},
      {"smiles": "Cc1cc(N)n(-c2ccccc2)n1", "activity, negative = inhibition": "64.9% (inactive)"},
      {"smiles": "C(/C=C/C=C/Nc1ccccc1)=Nc1ccccc1", "activity, negative = inhibition": "15.7% (inactive)"},
      {"smiles": "O=[N+]([O-])c1ccccc1CCO", "activity, negative = inhibition": "60.9% (inactive)"},
      {"smiles": "CC(C)=CCC[C@H](C)CCO", "activity, negative = inhibition": "8.33% (inactive)"},
      {"smiles": "C[C@H](N)C(=O)N[C@@H](C)C(=O)NC1[C@H]2CN(c3nc4c(cc3F)c(=O)c(C(=O)O)cn4-c3ccc(F)cc3F)C[C@@H]12", "note": "(stereo not given in full)", "activity, negative = inhibition": "-7.42% [at 42.5 µM] (inactive)"},
      {"smiles": "CC1(C)CC(O)CC(C)(C)N1[O]", "activity, negative = inhibition": "51.2% (inactive)"},
      {"smiles": "CCCCCCOC(=O)c1ccccc1", "activity, negative = inhibition": "21.2% (inactive)"},
      {"smiles": "COc1ccc(/C=C/c2cc(OC)cc(=O)o2)cc1", "activity, negative = inhibition": "69.6% [at 42.5 µM] (inactive)"},
      {"smiles": "CCOc1ccc(NC(C)=O)cc1N", "activity, negative = inhibition": "108% (inactive)"},
      {"smiles": "COc1ccc(C(=O)Nc2ccccc2)cc1[N+](=O)[O-]", "activity, negative = inhibition": "109% (inactive)"},
      {"smiles": "COC=O", "activity, negative = inhibition": "-0.361% [at 8.39 µM] (inactive)"},
      {"smiles": "O=C1c2ccccc2C(=O)C1c1ccc2cc(S(=O)(=O)O)cc(S(=O)(=O)O)c2n1", "activity, negative = inhibition": "50.1% (inactive)"},
      {"smiles": "O=C(O)c1ccc2cc(O)ccc2c1", "activity, negative = inhibition": "59.6% (inactive)"}
    ]}
  ]
}
